CIT2-GFP yeast: modulators of TOR pathway CIT2-GFP in S. cerevisiae; S. cerevisiae CIT2-GFP strain, flow cytometry, 3 h; 100 means same as DMSO wells; GFP response vs DMSO, % at 10 µM; 320,000 tested, 0.065% active; AID 2029;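 active means GFP response relative to DMSO above a set limit, near the screen mean plus 3 SD, cut at about 150% in these data; inconclusive means Fewer than 70 cells measured for a yeast strain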;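 further: ratio of well median GFP fluorescence to mean of DMSO wells on the plate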
AGP1 TOR yeast: alters AGP1-GFP fluorescence in TOR pathway yeast screen | S. cerevisiae AGP1-GFP multiplex flow cytometry, 3 h; GFP as percent of DMSO wells | GFP response vs DMSO, % at 10 µM | 320,000 tested, 0.02% active;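 active means GFP response relative to DMSO above a set limit, near screen average plus 3 SD, cut at about 150% in these data; inconclusive means fewer than 70 cells counted for the yeast strain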;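 further: median GFP channel fluorescence of the gated AGP1 strain per well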
RPL19A TOR yeast: yeast TOR pathway RPL19A-GFP modulation; S. cerevisiae RPL19A-GFP strain, flow cytometry, 3 h; active compounds read low; percent response vs DMSO, % at 10 µM; 330,000 tested, 0.3% active; AID 2025;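 active means percent response vs DMSO below 50%; inconclusive means fewer than 70 events counted for the yeast strain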;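 further: median channel GFP fluorescence of the barcoded RPL19A-GFP strain; ratio of sample median GFP to plate DMSO average so 100% = DMSO; lower means less RPL19A-GFP as with rapamycin TOR inhibition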
LAP4-GFP MLPCN: yeast TOR pathway LAP4-GFP modulation | AID 2023 | 320,000 tested, 0.34% active | GFP response vs DMSO, % at 10 µM | S. cerevisiae LAP4-GFP multiplex, flow cytometry GFP, 3 h; median GFP as percent of DMSO wells;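 active means GFP response vs DMSO above a set limit, about the screen mean plus 3 SD, cut at about 150% in these data; inconclusive means under 70 cell events counted for the yeast strain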
MEP2-GFP yeast: modulators of TOR pathway MEP2-GFP in S. cerevisiae. 330,000 tested, 0.51% active. S. cerevisiae MEP2-GFP strain, flow cytometry GFP, 3 h; 100% = DMSO control level. GFP response vs DMSO, % at 10 µM;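 active means GFP response versus DMSO above a set limit, roughly screen mean plus 3 SD, cut at about 180% in these data; inconclusive means fewer than 70 cells counted for a yeast strain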;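 further: median GFP fluorescence of the barcode-gated MEP2-GFP cells per well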
The depositor's hits bear a star; [ ] = another dose, or the depositor's remark. A selection: hits, their analogues and other compounds. The true share with any hit is near 0.89%.

For CSc1ccc(C#N)cc1NC(=O)c1cccnc1Cl the results were CIT2-GFP yeast inconclusive, AGP1 TOR yeast inconclusive, RPL19A TOR yeast 44.8*[may fluoresce violet], LAP4-GFP MLPCN 97.9 and MEP2-GFP yeast 335.9*[may fluoresce violet].
For N#Cc1c(N)n(-c2cccc(C(=O)O)c2)c2nc3ccccc3nc12 the results were CIT2-GFP yeast inconclusive, AGP1 TOR yeast 18.7, RPL19A TOR yeast 61.0, LAP4-GFP MLPCN 83.0 and MEP2-GFP yeast 198.4*[may fluoresce violet].
Screening c1ccc(-c2cc3cc4c(cc3cn2)OCO4)cc1 returned CIT2-GFP yeast inconclusive, AGP1 TOR yeast 19.3, RPL19A TOR yeast 48.1*[may fluoresce violet], LAP4-GFP MLPCN 101.6 and MEP2-GFP yeast 221.7*[may fluoresce violet].
Screening CC1CCCCC1N=CC1=C(O)CC(C)(C)CC1=O (stereo not given) returned CIT2-GFP yeast 89.6, AGP1 TOR yeast 89.4, RPL19A TOR yeast 89.9, LAP4-GFP MLPCN 88.3 and MEP2-GFP yeast 90.0.
O=C(N/N=C/c1c(F)cccc1Cl)C1CC1 was read as CIT2-GFP yeast 95.0, AGP1 TOR yeast 97.5, RPL19A TOR yeast 99.7, LAP4-GFP MLPCN 102.0 and MEP2-GFP yeast 107.8.
For Cc1ccccc1OC1CCN(C(=O)C2CCC(=O)N(C3CCCC3)C2)CC1 (stereo not given) the results were CIT2-GFP yeast 99.5, AGP1 TOR yeast 105.3, RPL19A TOR yeast 88.4, LAP4-GFP MLPCN 155.6* and MEP2-GFP yeast 98.5.
For O=C1C2=C(NC(=S)NC2c2ccc(Cl)cc2)NC(c2ccc(Cl)cc2)N1c1ccc(Cl)cc1 (stereo not given) the results were CIT2-GFP yeast inconclusive, AGP1 TOR yeast inconclusive, RPL19A TOR yeast 55.9, LAP4-GFP MLPCN inconclusive and MEP2-GFP yeast 391.2*[may fluoresce violet].
Screening COc1cccc(CNC(=O)CCC2CCCN(C(=O)C3=CC(=O)CC(C)(C)O3)C2)c1 (stereo not given) returned CIT2-GFP yeast 101.1, AGP1 TOR yeast 96.1, RPL19A TOR yeast 91.7, LAP4-GFP MLPCN 93.1 and MEP2-GFP yeast 92.2.
For Cc1ccc(NC(=O)CSc2nc3ccccc3c(=O)n2CC2CCCO2)cc1 (stereo not given) the results were CIT2-GFP yeast 104.2, AGP1 TOR yeast 101.0, RPL19A TOR yeast 102.8, LAP4-GFP MLPCN 88.8 and MEP2-GFP yeast 93.7.
For CC(=O)c1ccc2c(c1)OCCOCCOCCO2 the results were CIT2-GFP yeast inconclusive, AGP1 TOR yeast inconclusive, RPL19A TOR yeast 46.7*[may fluoresce violet], LAP4-GFP MLPCN 97.0 and MEP2-GFP yeast 574.8*[may fluoresce violet].
For COc1ccc(OC)c(C(=O)c2nc3c(n2O)CCCCC3)c1 the results were CIT2-GFP yeast inconclusive, AGP1 TOR yeast 23.6, RPL19A TOR yeast 19.6*[may fluoresce violet], LAP4-GFP MLPCN 103.0 and MEP2-GFP yeast 822.5*[may fluoresce violet].
`Cc1c(C(=O)N2CCCCCC2)nnn1-c1nonc1N` gave CIT2-GFP yeast inconclusive, RPL19A TOR yeast 64.3, LAP4-GFP MLPCN 85.5 and MEP2-GFP yeast 182.1*[may fluoresce violet].
COC(=O)N/N=C/c1cc(C)n(-c2cccc3ccccc23)c1C was read as CIT2-GFP yeast inconclusive, AGP1 TOR yeast 18.8, RPL19A TOR yeast 43.5*[may fluoresce violet], LAP4-GFP MLPCN 75.3 and MEP2-GFP yeast 144.0.
Cc1sc2ncnc(N/N=C/c3cccc(O)c3)c2c1C was read as CIT2-GFP yeast 97.0, AGP1 TOR yeast 95.0, RPL19A TOR yeast 97.0, LAP4-GFP MLPCN 95.7 and MEP2-GFP yeast 99.5.
Screening Cc1cc(NC(=O)CSc2nnnn2-c2ccccc2F)no1 returned CIT2-GFP yeast inconclusive, AGP1 TOR yeast 15.1, RPL19A TOR yeast 63.0, LAP4-GFP MLPCN 89.5 and MEP2-GFP yeast 255.5*[may fluoresce violet].
Screening CCn1c(SCC(=O)OC)nnc1-c1ccncc1 returned CIT2-GFP yeast 98.0, AGP1 TOR yeast 101.0, RPL19A TOR yeast 103.1, LAP4-GFP MLPCN 99.5 and MEP2-GFP yeast 105.0.
`CCn1nnc2cc(C(=O)NCC(c3ccccc3OC)N(C)C)ccc21` (stereo not given) gave CIT2-GFP yeast inconclusive, AGP1 TOR yeast inconclusive, RPL19A TOR yeast 46.4*[may fluoresce violet], LAP4-GFP MLPCN 85.4 and MEP2-GFP yeast 174.0.
For N/C(=N\OC(=O)Cc1ccccc1)c1ccncc1 the results were CIT2-GFP yeast 114.4, AGP1 TOR yeast 105.9, RPL19A TOR yeast 113.6, LAP4-GFP MLPCN 88.0 and MEP2-GFP yeast 109.8.
`Cc1cc2c(cc1C)N(Cc1ccc(Cl)cc1)C1=NCCCN12` gave CIT2-GFP yeast 100.8, AGP1 TOR yeast 101.2, RPL19A TOR yeast 98.5, LAP4-GFP MLPCN 102.8 and MEP2-GFP yeast 104.4.
For O=C(O)c1cn(-c2ccc(F)cc2)c(=O)c2ccccc12 the results were CIT2-GFP yeast 107.0, AGP1 TOR yeast 104.5, RPL19A TOR yeast 112.1, LAP4-GFP MLPCN 90.5 and MEP2-GFP yeast 105.2.
O=C(OCCCOC(=O)c1ccc(Br)o1)c1ccc(Br)o1 was read as CIT2-GFP yeast 78.5, AGP1 TOR yeast 107.6, RPL19A TOR yeast 100.9, LAP4-GFP MLPCN 158.2* and MEP2-GFP yeast 107.3.

High-throughput results as filed in PubChem.
